A selection: hits, their analogues and other compounds. The true share with any hit is near 7%.
JMJD2A Tudor inh = inhibitors of human JMJD2A Tudor domain | O75164 | AlphaScreen JMJD2A-Tudor / H3K4me3 peptide binding | Potency, µM (top dose mostly 114 µM), actives largely listed as inhibitors | 390,000 tested, 4.4% active; further: nearly all actives have a fitted effect of over 50% in size
PLK1 PBD inh = inhibitors of human PLK1 polo-box domain binding. Plk1 PBD binding of FITC phosphopeptide, fluorescence polarization. Potency, µM, most hits filed as inhibitors. 360,000 tested, 2.8% active; further: series mostly up to about 57 µM; nearly all actives have a fitted effect of over 65% in size
HP1b binding inh = inhibitors of HP1-beta chromodomain binding to methylated histone tails; P83916; AlphaScreen HP1-beta / biotin-H3K9me3 peptide binding; Potency, µM (doses to about 114 µM), most hits filed as inhibitors; 390,000 tested, 0.56% active; further: nearly all actives have a fitted effect of over 70% in size
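AlphaScreen: HP1-beta (50 nM) preformed 30 min with biotin-H3(1-18)K9me3 peptide (50 nM) in PBS pH 7.4, 0.01% Tween-20. Compound added for 30 min at RT, then streptavidin donor/nickel chelate acceptor beads (10 ug/mL) for 30 min.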
GCN5L2 inh = inhibitors of human GCN5L2 histone acetyltransferase; Q92830; Potency, µM (series often up to 58.9 µM), actives largely listed as inhibitors; GCN5L2 HAT assay, ThioGlo1 CoA-SH fluorescence; 390,000 tested, 0.21% active; AID 504327
Target sequence (Q92830 whole entry, looked up): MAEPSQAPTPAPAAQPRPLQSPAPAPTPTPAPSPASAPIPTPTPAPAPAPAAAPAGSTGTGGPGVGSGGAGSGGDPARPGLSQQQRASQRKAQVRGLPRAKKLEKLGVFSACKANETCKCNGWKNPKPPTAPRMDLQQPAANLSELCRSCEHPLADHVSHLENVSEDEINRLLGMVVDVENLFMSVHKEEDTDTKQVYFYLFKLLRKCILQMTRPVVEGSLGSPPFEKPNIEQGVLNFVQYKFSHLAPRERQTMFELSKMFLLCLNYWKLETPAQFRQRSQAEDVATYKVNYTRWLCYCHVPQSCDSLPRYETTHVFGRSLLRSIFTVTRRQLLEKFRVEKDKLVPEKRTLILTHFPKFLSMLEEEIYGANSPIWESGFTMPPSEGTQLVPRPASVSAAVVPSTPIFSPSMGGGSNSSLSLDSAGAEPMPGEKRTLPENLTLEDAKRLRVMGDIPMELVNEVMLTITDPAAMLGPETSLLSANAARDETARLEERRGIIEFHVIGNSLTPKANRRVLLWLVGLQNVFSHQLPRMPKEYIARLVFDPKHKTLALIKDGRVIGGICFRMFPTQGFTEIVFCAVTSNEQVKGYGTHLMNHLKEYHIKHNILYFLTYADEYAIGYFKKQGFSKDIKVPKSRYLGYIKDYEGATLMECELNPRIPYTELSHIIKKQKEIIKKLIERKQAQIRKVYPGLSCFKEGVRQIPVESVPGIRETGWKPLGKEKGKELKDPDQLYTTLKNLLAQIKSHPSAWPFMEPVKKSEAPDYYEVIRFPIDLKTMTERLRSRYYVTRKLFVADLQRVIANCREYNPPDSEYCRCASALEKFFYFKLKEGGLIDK
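Compounds, pin-transferred from DMSO stocks, meet 20nM GCN5L2 for 15 min before the reaction begins with H3(1-25) peptide (75uM) and acetyl-CoA (70uM). Thiol-reactive ThioGlo1 reports CoA release over 20 min at room temperature.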
PI5P4Ka inh = blocks human PI5P4K alpha kinase activity; 330,000 tested, 1.2% active; P48426; AID 652105; max response, %; PI5P4Kalpha enzyme, ADP-Glo luminescence, 60 min; active compounds read low; active means max response of -50% or lower; inconclusive means between -30% and -50%; inactive means -30% or higher; further: value at the top dose of about 77 µM
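ADP-Glo luminescence end-point read after a 60 min room-temperature kinase reaction of PI5P4Kalpha plus substrate, initiated with ATP at 5 microM final. Buffer: 0.038 M HEPES pH 7.4, EGTA, 0.1% CHAPS, 5% DMSO.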
BAZ2B block = inhibitors of human BAZ2B bromodomain; Q9UIF8; AlphaScreen BAZ2B-H3K14Ac peptide displacement; Potency, µM (top dose mostly 114 µM), usual class: inhibitors; 360,000 tested, 4.4% active; further: nearly all actives have a fitted effect of over 60% in size
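AlphaScreen displacement of biotin-H3(5-23)K14Ac peptide (50 nM final) from BAZ2B (50 nM final) in PBS pH 7.4, 0.01% Tween-20; complex preformed 30 min RT, then compounds (top 110 uM) 30 min RT, beads 20 min dark.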
Hits are given with their value; [ ] = another dose, or the depositor's remark. Unless noted, the call rests on the fitted dose curve; in most records, active means well fitted curve in the direction sought with a large enough effect; inconclusive means small, poorly fitted or top-dose-only effect, or another doubt; inactive means no such curve, though single readings can be large; an effect the other way counts as inactive or inconclusive.

O=C(c1csc(Nc2cccc3ccccc23)n1)N1CCCC1 was read as JMJD2A Tudor inh inactive, PLK1 PBD inh inactive, HP1b binding inh inactive, GCN5L2 inh inactive, PI5P4Ka inh inactive and BAZ2B block 40µM.
`CCCC(c1nnnn1Cc1ccco1)N1CCN(c2ccccc2)CC1` (stereo unspecified) gave JMJD2A Tudor inh inactive, PLK1 PBD inh inactive, HP1b binding inh inactive, GCN5L2 inh inactive, PI5P4Ka inh inactive and BAZ2B block 56.2µM.
Screening CCOc1ccccc1N(CC(=O)NC1CCCCC1)C(=O)CCC(=O)Nc1nccs1 returned JMJD2A Tudor inh inactive, PLK1 PBD inh inactive, HP1b binding inh inactive, GCN5L2 inh inactive, PI5P4Ka inh inactive and BAZ2B block inactive.
Screening CC(C)=CCOc1ccc(/C=C/C(=O)c2ccc(OCC=C(C)C)cc2OCC(=O)O)cc1 returned GCN5L2 inh 10µM.
For COc1ccc(-c2csc(C(C)(O)c3cccc(F)c3)n2)cn1 (stereo unspecified) the results were PLK1 PBD inh inactive and PI5P4Ka inh inactive.
For Cc1ccc(NC(=O)C(=O)NCC(c2cccnc2)N2CCc3ccccc32)cc1Cl (stereo unspecified) the results were JMJD2A Tudor inh inactive, HP1b binding inh inactive, GCN5L2 inh inactive and BAZ2B block inactive.
`CCc1ccc(-n2c(Cc3ccccc3)n[nH]c2=S)cc1` gave JMJD2A Tudor inh 22.4µM, PLK1 PBD inh inactive, HP1b binding inh inactive, GCN5L2 inh inactive, PI5P4Ka inh inactive and BAZ2B block inactive.
Screening CC(NC(=O)CN1CCN(CC(=O)Nc2ccccc2Cl)CC1)c1ccc(Br)cc1 (stereo unspecified) returned JMJD2A Tudor inh inactive, PLK1 PBD inh inactive, HP1b binding inh inactive, GCN5L2 inh inactive, PI5P4Ka inh inactive and BAZ2B block inactive.
O=S(=O)(NCCc1nnc2ccc(SCc3ccc(C(F)(F)F)cc3)nn12)c1ccccc1 was read as JMJD2A Tudor inh inactive, HP1b binding inh inactive, GCN5L2 inh inactive and BAZ2B block inactive.
`O=C(O)c1ccc2nc(-c3ccccc3)sc2c1` gave JMJD2A Tudor inh inactive, PLK1 PBD inh inactive, HP1b binding inh inactive, GCN5L2 inh inactive, PI5P4Ka inh inactive and BAZ2B block inactive.
Screening CC(C)CCN1C(=O)c2cccc3c(N)ccc(c23)C1=O returned JMJD2A Tudor inh inactive, PLK1 PBD inh 5.3µM, HP1b binding inh inactive and PI5P4Ka inh inactive.
Screening COc1ccc(C(=O)/C(C#N)=N/Nc2ccccc2[N+](=O)[O-])cc1 returned JMJD2A Tudor inh inactive, PLK1 PBD inh inactive, HP1b binding inh inactive, GCN5L2 inh inactive, PI5P4Ka inh inactive and BAZ2B block inactive.
For CC(C)c1ccc(S(=O)(=O)N2CCN(C(=S)NCc3ccco3)CC2)cc1 the results were JMJD2A Tudor inh inactive, PLK1 PBD inh 21µM, HP1b binding inh inconclusive, GCN5L2 inh inactive, PI5P4Ka inh inconclusive and BAZ2B block inactive.
Screening CCN(CC(=O)Nc1c(C(=O)OC)[nH]c2ccc(C)cc12)c1ccc2c(c1)OCO2 returned JMJD2A Tudor inh 44.7µM, PLK1 PBD inh inactive, HP1b binding inh inactive, GCN5L2 inh inactive and BAZ2B block 39.8µM.
For CCCCCCC(=O)OCC(=O)c1ccc2c(c1)NC(=O)CO2 the results were JMJD2A Tudor inh inactive, PLK1 PBD inh 9.5µM, HP1b binding inh inactive, GCN5L2 inh inactive, PI5P4Ka inh inactive and BAZ2B block inactive.
For CCCOc1ccc(CCc2n[nH]c(=S)n2-c2ccccc2)cc1 the results were JMJD2A Tudor inh inactive, PLK1 PBD inh inactive, HP1b binding inh inactive, GCN5L2 inh inactive, PI5P4Ka inh inactive and BAZ2B block inactive.
O=C(Nc1ncnc2c1C(c1ccccc1)c1c(ccc3ccccc13)O2)c1ccccc1 (stereo unspecified) was read as JMJD2A Tudor inh inactive, HP1b binding inh inactive and GCN5L2 inh inactive.
`CCc1ccc(-c2nc(CS(=O)CC(=O)NC3CC3)c(C)o2)cc1` (stereo unspecified) gave JMJD2A Tudor inh inactive, PLK1 PBD inh inactive, HP1b binding inh inactive, GCN5L2 inh inactive, PI5P4Ka inh inactive and BAZ2B block inactive.
Screening Cc1cc(C(=O)Nc2cccc3c2O[C@H](CN(C)CC2CC2)[C@@H](C)CN([C@H](C)CO)C3=O)n(C)n1 returned JMJD2A Tudor inh inactive, PLK1 PBD inh inactive, HP1b binding inh inactive, GCN5L2 inh inactive and PI5P4Ka inh inactive.
`O=C(O)/C=C/c1nc(-c2ccccc2)n2ccccc12` gave JMJD2A Tudor inh inactive, PLK1 PBD inh inactive, HP1b binding inh inactive, GCN5L2 inh inactive, PI5P4Ka inh inactive and BAZ2B block 45µM.
CC(=O)c1cc(CN2CCN(CCC(C)C)C(CCO)C2)cs1 (stereo unspecified) was read as JMJD2A Tudor inh inactive[11.4 µM], PLK1 PBD inh 21.2µM, HP1b binding inh inactive, GCN5L2 inh inactive, PI5P4Ka inh inactive and BAZ2B block inactive.
`CCOC(=O)C1=C(CSc2nc3c(cc2C#N)CCC3)OC(N)=C(C#N)C1c1ccccc1` (stereo unspecified) gave JMJD2A Tudor inh 25µM, PLK1 PBD inh 17µM, HP1b binding inh inactive, GCN5L2 inh inactive and BAZ2B block inactive.
Screening Cc1c(C(=O)O)sc(S(=O)(=O)N2CCN(C(=O)Cc3ccc(F)cc3)CC2)c1C(=O)O returned JMJD2A Tudor inh inconclusive, PLK1 PBD inh inactive, HP1b binding inh inactive, GCN5L2 inh inactive, PI5P4Ka inh inactive and BAZ2B block inactive.
`CCOC(=O)c1sc2nc3c(SCC(=O)O)cc(C(=O)c4cc(F)ccc4O)cn3c(=O)c2c1C` gave JMJD2A Tudor inh 40µM, PLK1 PBD inh inconclusive, HP1b binding inh inconclusive, GCN5L2 inh inactive, PI5P4Ka inh inactive and BAZ2B block 35µM.
CCc1ccc(N2CC(C(=O)N/N=C/c3ccccc3OC)CC2=O)cc1 (stereo unspecified) was read as JMJD2A Tudor inh inconclusive, PLK1 PBD inh inactive, HP1b binding inh inactive, GCN5L2 inh inactive, PI5P4Ka inh inactive and BAZ2B block inactive.
Cc1cc(C(=O)Nc2ccc(Br)cc2)cs1 was read as JMJD2A Tudor inh inactive, PLK1 PBD inh inactive, HP1b binding inh inactive, GCN5L2 inh inactive, PI5P4Ka inh inactive and BAZ2B block 56µM.
For Oc1ccc2ccccc2c1N=Nc1ccccc1F the results were JMJD2A Tudor inh 3.5µM, PLK1 PBD inh inactive, HP1b binding inh inconclusive, GCN5L2 inh inactive, PI5P4Ka inh inactive and BAZ2B block 2.8µM.
Screening O=C(O)CCC(=O)NCCn1c(-c2ccccc2)csc1=Nc1ccccc1 returned JMJD2A Tudor inh inactive, PLK1 PBD inh inactive, HP1b binding inh inactive, GCN5L2 inh inactive, PI5P4Ka inh inactive and BAZ2B block inconclusive.
c1ccc(-c2nnc(-c3ccccn3)s2)nc1 was read as JMJD2A Tudor inh inconclusive, PLK1 PBD inh 21µM, HP1b binding inh inactive, GCN5L2 inh inactive, PI5P4Ka inh inactive and BAZ2B block inconclusive.
